High-throughput results: PubChem, several laboratories
Compounds with a hit are over-represented: about 2.8% of the library has one in this group of screens.
Furin inh = human furin inhibition; P09958; purified furin, fluorogenic substrate cleavage; inhibition, % at 20 µM or 30 µM; hit rate 0.061% among 220,000; AID 463115; in the data active = inhibition above about 25%
Wee1 stabilizer = inhibitors of human Wee1 degradation; HeLa Luc-Wee1K328M stability, luciferase luminescence; 100% = proteasome inhibitor MG132 effect; reporter increase, % at 5 µM; hit rate 1.2% among 220,000;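 active = activation above the mean of all tested compounds plus 3 SD, set per screening run, cut at about 8.8% in these data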;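 also: cells exposed to compound for 20 h before luminescence read; 0% = DMSO alone and 100% = MG132 at 30 µM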
Target sequence (P30291 whole entry K328M): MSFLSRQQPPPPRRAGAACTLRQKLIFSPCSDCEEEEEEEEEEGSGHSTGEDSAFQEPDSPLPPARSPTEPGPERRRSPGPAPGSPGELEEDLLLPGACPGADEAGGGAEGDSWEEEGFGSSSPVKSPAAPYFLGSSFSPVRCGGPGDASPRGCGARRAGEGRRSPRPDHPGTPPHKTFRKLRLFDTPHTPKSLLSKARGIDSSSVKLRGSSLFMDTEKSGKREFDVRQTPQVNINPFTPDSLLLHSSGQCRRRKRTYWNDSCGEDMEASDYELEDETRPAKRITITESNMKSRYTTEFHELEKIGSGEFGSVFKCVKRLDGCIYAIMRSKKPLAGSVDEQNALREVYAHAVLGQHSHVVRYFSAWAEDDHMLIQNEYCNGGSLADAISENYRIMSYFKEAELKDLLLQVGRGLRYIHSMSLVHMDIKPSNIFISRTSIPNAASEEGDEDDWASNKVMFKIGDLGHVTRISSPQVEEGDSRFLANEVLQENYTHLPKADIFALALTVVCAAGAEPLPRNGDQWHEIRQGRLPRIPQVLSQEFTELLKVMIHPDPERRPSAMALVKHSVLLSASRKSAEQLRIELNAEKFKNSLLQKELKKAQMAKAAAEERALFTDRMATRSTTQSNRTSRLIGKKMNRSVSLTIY
EP2 modulator = modulates human prostaglandin E2 receptor EP2 signaling; P43116; EP2-expressing cells, cAMP HTRF FRET, PGE2 co-stimulation; induction, % at 25 µM; hit rate 0.83% among 260,000;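 active = compounds whose cAMP rise, as percent of the full-agonist control response, exceeds 60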;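 also: rat C6 glioma line stably carrying human EP2 under a CMV promoter; the protocol text gives 20 µM as final concentration; 100% = response of wells given 1 µM PGE2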
PGE2 EP2 inh = blocks the human prostaglandin E2 receptor EP2; C6 glioma cells expressing human EP2, cAMP TR-FRET; cells stimulated with saturating PGE2; hit rate 0.52% among 260,000; P43116; inhibition, % at 25 µM;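 active = percent inhibition above 40 after rounding to a whole number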;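 also: rat C6 glioma host cells with rolipram phosphodiesterase inhibitor present; the protocol text gives 20 µM as final concentration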
HSV augment = HSV replication enhancement; hit rate 0.005% among 220,000; AID 1956; maximum fold increase; HSV replication augmentation in cells, fold increase; in the data active = maximum fold increase above about 1.5; tested in PC3 cells
p47phox inh = p47phox (human) inhibition. p47phox/p22phox peptide binding, fluorescence polarization, 2 h. inhibition, % at 24.7 µM. hit rate 0.53% among 220,000. AID 1274;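 active = inhibition above about 30%, limit read from the data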;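 also: 0% = p47phox with labelled peptide and 100% = labelled peptide alone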
EP2 cAMP induct = EP2 receptor cAMP induction, counter-screens negative; C6 glioma EP2 cells, cAMP HTRF induction; plus low (about EC15) PGE2 agonist; calls only at 20 µM (by protocol); hit rate 47% among 1,300; AID 1080; shares compounds with EP2 modulator;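 active = cAMP induction above 50% in the main assay while under 30% in all four parallel counter assays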;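 also: rat C6 glioma cells stably expressing human EP2 receptor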
Numbers without * were called inactive; i = inactive; x = no result given; + = active, no number.

SMILES	Furin inh	Wee1 stabilizer	EP2 modulator	PGE2 EP2 inh	HSV augment	p47phox inh	EP2 cAMP induct
O=C(Nc1ccccc1N1CCN(C(=O)c2ccc(Cl)cc2)CC1)c1ccc2c(c1)OCO2	-26.6	0.3	30.1	3.5	i	-22.1	x
CC(C)(C)c1cc(NCc2ccccn2)n2ncc(-c3ccc(Cl)cc3)c2n1	-23.4	1.5	19.9	6.4	i	-6.5	x
C=CCSc1nc(N(CC)CC)c2sccc2n1	-16.8	-3.5	66.7*	14.0	i	-3.7	i
CCOC(=O)CNC(=O)CSc1nnnn1-c1ccc(CC)cc1	x	x	-0.9	10.5	x	x	x
Cn1ncc(N=Cc2c(O)ccc3ccccc23)c1C(=O)N1CCOCC1	-19.6	-2.2	x	8.3	i	x	x
CCCCN=Cc1c(C)[nH]n(-c2ccccc2)c1=S	-9.6	3.2	11.7	9.9	i	-4.4	x
Cc1ccc(C(=O)c2coc3ccc(OCC(=O)O)cc23)cc1	-16.7	2.4	69.3*	2.2	i	-11.9	+
COC(=O)c1c(NC(=O)Cc2cccs2)sc(C)c1C	-6.2	-3.0	55.9	5.7	i	-11.9	i
CCN(C)Cc1c(C(=O)N2CCc3ccccc3C2)nc2ccc(Cl)cn12	-25.7	-2.5	3.8	4.1	i	-7.2	x
C=CCNc1nc(SC)nc2ccsc12	0.5	3.1	-3.0	10.0	i	-9.3	x
Cc1cccc2c1NC(=O)C2(c1ccc(O)cc1)c1ccc(O)cc1	-12.9	-2.3	11.8	11.9	i	-14.0	x
Cc1ccc(C(Sc2ccccc2)C(Cn2cncn2)C(=O)c2ccccc2)cc1 (centres undefined)	-18.6	0.4	72.8*	8.3	i	10.2	+
Cc1ccc(N2CC34C=CC(O3)C(C(=O)OC(C(=O)NC(C)(C)C)C(C)C)C4C2=O)c(C)c1 (centres undefined)	x	x	2.1	16.9	x	x	x
O=c1[nH]c2c(cc1CNCCO)c(-c1cccc(F)c1)nn2-c1ccccc1	x	x	-1.0	10.9	x	x	x
CCOC(=O)c1c(NC(=O)CSc2nnnn2C)sc(C)c1C	-7.5	-1.2	23.7	7.5	i	-3.2	x
COc1ccc2nc(/N=C\N(C)C)sc2c1	-16.6	1.2	8.3	8.5	i	-7.6	x
CCCn1c(SCC(=O)N2CCC(Cc3ccccc3)CC2)nc2c1c(=O)n(C)c(=O)n2C	x	x	3.6	11.6	x	x	x
O=C(O)[C@H]1CN(C(=O)CCn2cccn2)C[C@@H]1c1ccc(F)cc1	x	x	0.5	x	x	x	x
C=CCn1c(=O)c2c3c(sc2n2c(Nc4ccc(OC)cc4)nnc12)CCCC3	-24.8	2.0	74.9*	12.3	i	-6.8	+
Cc1ccn2c(Nc3ccccc3C)c(-c3ccccn3)nc2c1	-25.1	4.5	65.6*	13.9	i	1.3	i
COC(=O)c1c(NC(=O)Cc2cccs2)sc2c1CCCC2	-8.6	-2.2	55.5	14.3	i	3.8	i
CC(=O)CSc1ncnc2sc3c(c12)CCC(C)C3 (centres undefined)	-7.7	-3.6	60.6*	4.7	i	-5.6	i
Cc1ccc(S(=O)(=O)c2c(C)nn(-c3ccccc3)c2OC(=O)c2ccco2)cc1	-7.9	6.2	66.8*	11.0	i	1.5	i
Cc1cc(N2CCN(C)CC2)nc2ccc(NC(=S)N3CCN(c4ccccn4)CC3)cc12	-15.9	-0.4	-58.9	0.5	i	1.2	x
NS(=O)(=O)c1ccc(NC(=O)c2ccc(-c3cc(Cl)ccc3Cl)o2)cc1	x	x	-3.6	7.4	x	x	x
SMILES	Furin inh	Wee1 stabilizer	EP2 modulator	PGE2 EP2 inh	HSV augment	p47phox inh	EP2 cAMP induct
CCc1nn(CC(=O)NCc2cccs2)c(=O)c2cc3occc3n12	x	x	-44.3	4.4	x	x	x
Cc1ccc(C)c(OCC(=O)Nc2ccc(NC(=O)c3ccco3)cc2)c1	x	x	-13.4	24.0	x	x	x
O=c1/c(=C/c2cn(-c3ccccc3)nc2-c2ccc(F)cc2)sc2nc3ccccc3n12	-14.1	-1.1	7.8	6.4	i	1.9	x
Cc1nc2ccccc2c(=O)n1CCCN1CCOCC1	-21.6	0.1	34.4	4.5	i	-8.0	x
CCOC(=O)Nc1sc2c(c1C(=O)OCC)CCC2	-13.0	-0.6	74.5*	3.9	i	-16.7	i
Cc1nnc(SCc2ccccc2)nc1-c1ccccc1	x	x	x	17.3	i	x	x
NC1=NC[C@@H](Cc2ccc(O)cc2)N1CCc1cccc2ccccc12	-24.5	x	30.2	13.9	i	6.6	x
COc1ccc(C(=O)Nc2cc(C)nn2-c2nc3ccccc3[nH]2)c(OC)c1	-17.6	-2.3	70.3*	7.2	i	-29.7	+
Cc1cccc(C)c1OCc1nnc(SCC(=O)Nc2nccs2)n1-c1ccccc1	-21.8	-1.7	51.1	-2.4	i	-5.2	i
CCOC(=O)c1ccc2nc(C(F)(F)F)[nH]c(=O)c2c1	-29.5	0.8	73.0*	13.4	i	-8.0	i
O=C1c2ccccc2C(=O)c2c1cccc2-n1nnc2ccccc21	-17.4	-3.3	18.6	1.6	i	-19.7	x
O=C(CN1CCCCC1)Nc1cc(Cl)ccc1Oc1ccccc1	-25.3	4.6	49.7	1.0	i	-2.1	x
CN(/N=C/C=C/c1ccccc1)C1=NS(=O)(=O)c2ccccc21	-10.2	-0.3	82.3*	3.4	i	0.2	+
CCc1cc2cccc(C)c2nc1SCC(=O)Nc1ccccc1C(F)(F)F	x	x	-5.4	5.5	x	x	x
Cc1noc(C)c1CSc1ncnc2sc3c(c12)CCC(C)C3 (centres undefined)	-22.5	-4.5	69.8*	13.7	i	-13.3	i
COc1cc(C(=O)N2CCN(C(=O)c3cccc(OC)c3OC)CC2)cc(OC)c1OC	x	x	-38.0	8.2	x	x	x
CC(=O)c1ccc(NC(=O)CSc2nc3c(C)c(C)ccc3cc2C#N)cc1	x	x	36.4	18.6	x	x	x
O=C(c1ccc(OC2CSC2)cc1)N1CCC[C@H]1[C@H](O)c1nc2ccccc2s1	x	x	-48.9	x	x	x	x
Oc1ccc(Nc2nc(NCC3CCCO3)c3ccccc3n2)cc1 (centres undefined)	-17.3	0.9	-34.1	4.6	i	-8.9	x
Cn1c(=O)c2c(nc(SCCCC#N)n2Cc2c(F)cccc2Cl)n(C)c1=O	-23.5	4.3	17.9	6.9	i	-9.8	x
COC(=O)c1sccc1NC(=O)CC1C(=O)NCCN1C(=O)c1ccccc1 (centres undefined)	-10.8	-0.2	-0.8	10.6	i	-3.7	x
CC(Sc1nnc(-c2cccs2)n1Cc1ccccc1)C(=O)NCc1ccc2c(c1)OCO2 (centres undefined)	-17.3	10.4*	69.5*	2.4	i	-19.3	i
O=C(O)c1cc2c(s1)-c1ccccc1OC2	-144.4	1.0	85.6*	11.6	i	-5.6	i
CCOC(=O)c1cc2sccc2n1CC(=O)O	-13.5	-3.3	13.3	6.3	i	-11.2	x
